FBW7 activator – activators of human E3 ligase FBW7; Q969H0; AlphaScreen FBW7–phospho-cyclin E peptide binding, activator screen; normalized activity (activation), % at 26.1 µM; 650,000 tested, 0.13% active; AID 1259310; in the data active = normalized activity above about 1.9%;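 also: purified mutant Fbw7 with reduced substrate affinity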
GPR151 activ – activators of human GPR151 | PathHunter beta-arrestin GPR151 cells, luminescence | Q8TDV0 | 650,000 tested, 1% active | activation, % at 11.2 µM; in the data active = activation above about 4.9%;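 also: 0% = median of compound wells and 100% = cells with positive control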
Target sequence (Q8TDV0 whole entry, looked up): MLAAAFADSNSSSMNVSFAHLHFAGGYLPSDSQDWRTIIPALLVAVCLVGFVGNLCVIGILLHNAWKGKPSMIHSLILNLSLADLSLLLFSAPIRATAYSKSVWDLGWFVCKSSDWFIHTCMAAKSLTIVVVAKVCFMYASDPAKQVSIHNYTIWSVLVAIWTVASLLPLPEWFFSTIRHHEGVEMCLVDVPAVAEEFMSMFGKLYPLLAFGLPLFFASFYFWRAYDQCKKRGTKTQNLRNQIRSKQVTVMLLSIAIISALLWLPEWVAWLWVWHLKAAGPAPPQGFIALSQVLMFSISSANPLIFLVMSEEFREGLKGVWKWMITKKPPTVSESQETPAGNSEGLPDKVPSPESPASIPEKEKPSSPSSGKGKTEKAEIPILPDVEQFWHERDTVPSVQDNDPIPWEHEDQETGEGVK
TEAD-YAP inh – TEAD-YAP interaction inhibition. HEK-TIYL cells, TEAD-Gal4/YAP UAS-luciferase luminescence. inhibition, % at 9.12 µM. 640,000 tested, 1.4% active; in the data active = inhibition above about 32%;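 also: 0% = median of test compound wells and 100% = reference inhibitor wells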
MITF inh – human MITF inhibition, primary screen | AlphaScreen MITF homodimerization, bead proximity signal | inhibition, % at 2.6 µM | 650,000 tested, 0.91% active; in the data active = inhibition above about 50%;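 also: 0% = vehicle wells with protein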
Starred values were filed as active, the others as inactive. Only some compounds are listed: those with a hit (about 3.5% of all), similar ones and a draw of the others.

SMILES | FBW7 activator | GPR151 activ | TEAD-YAP inh | MITF inh
CCOC(=O)c1ccccc1NC(=O)CN(c1ccc(OC)c(Cl)c1)S(C)(=O)=O | 0 | 0 | -3 | 13
O=C(N/N=C\c1ccc(O)cc1O)c1cncc(Br)c1 | 0 | 1 | 31 | 79*
O=C(O)C1CCCN(c2nn3cc(-c4ccc(F)cc4)nc3s2)C1 (stereo unspecified) | 0 | -13 | 85* | -5
COc1ccc(CCNc2cc(-c3csc4ccccc34)nc(N)n2)cc1 | 1 | 2 | 57* | 8
O=C(O)/C=C/c1cccc(-c2cnn3c(N4CCC[C@H]4CO)ccnc23)c1 | -1 | -3 | 50* | -3
CC(C)(C)C(=O)CNC(=O)c1ccncc1 | 0 | 1 | 57* | 10
Cc1cc(C(=O)CSc2nnc3ccccn23)c(C)n1Cc1ccco1 | 0 | -3 | 61* | 1
O=C(CNC1CC1)Nc1ccc(CN2CCCCC2)cc1 | 0 | 0 | -3 | 18
CC(C)N(C(=O)c1ccccc1[N+](=O)[O-])C(C)C | 0 | 0 | 3 | 6
COc1ccc(CC(=O)Nc2cc(Nc3ccccc3C(N)=O)c(C(F)(F)F)cn2)cc1 | 0 | -2 | 98* | -2
CCOc1ccc(S(=O)(=O)Nc2ccc(OC)c(OC)c2)cc1 | 1 | 0 | 57* | 23
CCCCCC(=O)Oc1ccc(-c2cnc3ccccc3n2)cc1 | 1 | -1 | 7 | 15
CCOC(=O)C1(Cc2cccc(OC)c2)CCN(Cc2c(C)nc3sccn23)CC1 | 0 | 1 | 26 | 12
COC(=O)c1c(OCc2ccccn2)cc(=O)n2c1CCN(Cc1ccoc1)CC2 | 0 | 1 | -18 | 0
COc1cc(/C=C2/SC(=Nc3ccc(O)cc3)NC2=O)ccc1O | 0 | 1 | 49* | 10
COc1ccc(CCNc2ncnc3c2nc(Nc2ccc(N4CCOCC4)cc2)n3C(C)C)cc1 | 0 | 4 | 79* | 7
CC(C)CC1c2[nH]c3ccccc3c2CCN1C(=O)Cn1cncn1 (stereo unspecified) | 0 | -1 | -6 | -2
COc1ccc(NC(=O)/C(C#N)=C\c2ccc(N(C)C)o2)cc1 | 0 | 2 | 33* | -16
COc1ccc(-c2cnnc(NCc3cnc(C)cn3)n2)cc1 | 0 | 1 | 0 | 8
CCOC(=O)c1c2c(n(C)c1CNC(C)C)C(=O)C(=O)c1ccc(Br)cc1-2 | 0 | -1 | 13 | 6
CCc1cccc(C)c1NC(=O)Cn1cnc2c1c(=O)n(C)c(=O)n2C | 0 | 3 | 4 | 4
COc1ccc(-c2cnc3ccc(NCCCO)nn23)cc1OC | 1 | 0 | 36* | -11
O=C(Nc1ccc2oc(-c3cccc(Cl)c3Cl)nc2c1)c1cc([N+](=O)[O-])ccc1Cl | 0 | 0 | 9 | -2
CCCCNC(=O)c1ccc(N2CCC3(CC2)OCCO3)c([N+](=O)[O-])c1 | 0 | -1 | 11 | 8
CSc1ccc(C2Nc3ccc(C(=O)c4ccccc4)cc3NC3=C2C(=O)CCC3)cc1 (stereo unspecified) | 0 | 0 | 43* | -12
SMILES | FBW7 activator | GPR151 activ | TEAD-YAP inh | MITF inh
CN(C)CCCNc1ncnc2sc3c(c12)CCCC3 | 0 | 2 | -7 | -22
O=C(Nc1nc(=O)c2ccccc2s1)c1ccc(Cl)c(Cl)c1 | 1 | -1 | 6 | 12
CCc1csc2ncc(C(=O)Nc3cc(C(C)(C)C)on3)c(=O)n12 | 0 | 0 | 5 | 3
O=C1NC(NCc2ccccc2)(C(F)(F)F)C(=O)N1c1ccc(OC(F)(F)F)cc1 (stereo unspecified) | 0 | -1 | -7 | 0
Cc1cc(C(=O)COC(=O)C2=COCCO2)c(C)n1Cc1cccs1 | 0 | -4 | 62* | -2
COCCCNC(=O)c1ccc(OC(C)=O)cc1 | 0 | 0 | 4 | -3
O=S(=O)(NCc1ccncc1)c1ccc(Br)s1 | 0 | 4 | 34* | -8
CSc1nc2c(c(=O)n(C)c(=O)n2C)n1C | 0 | 2 | 1 | -3
c1cncc(CNc2nc(Nc3cnccn3)nc3c2ncn3-c2ccsc2)c1 | 0 | -1 | 59* | 24
NS(=O)(=O)c1ccc(N=Cc2ccc[nH]2)cc1 | 0 | -1 | -5 | -2
C=CCc1cc(C)ccc1OCCOCCN1CCOCC1 | 0 | -2 | -6 | 19
NC(=O)c1ccccc1Nc1ncnc2c1nc1n2CCCCC1 | 0 | 1 | 48* | -11

Bioassay records deposited in PubChem BioAssay by The Scripps Research Institute Molecular Screening Center.
